# Measurements from PubChem BioAssay AID951 (NMMLSC, 2007).
# The campaign covered roughly 190,000 compounds. About 140 (0.074%) were called active. Only a selection was taken, and actives are over-represented in it overall. Unmarked numbers belong to inactive results. Rule as the data show it: active = inhibition above about 40%.
# Target: Bcl-2-like protein 10 (Homo sapiens) (UniProt Q9HD36)
# Assay: inhibitors of Bim-Bcl-B binding, primary screen, biochemical, multiplexed, human Bcl-2 family (AID 951);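 also: 0% = tracer peptide without compound and 100% = reference inhibitor peptide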
# Details: bead-based flow cytometry, Bim peptide-Bcl-B binding; at 10 µM; stronger effect = higher value
# Bcl-2-like protein 10 (Homo sapiens), sequence (Q9HD36 whole entry, looked up): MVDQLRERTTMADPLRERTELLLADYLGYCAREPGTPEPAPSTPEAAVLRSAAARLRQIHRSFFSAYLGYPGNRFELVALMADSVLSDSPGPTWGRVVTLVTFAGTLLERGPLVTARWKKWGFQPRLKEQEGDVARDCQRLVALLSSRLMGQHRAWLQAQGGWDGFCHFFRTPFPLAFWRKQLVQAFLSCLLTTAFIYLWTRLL
row,Compound,inhibition
1,Cc1ccc(Nc2nc(CSc3nnc(-c4ccncc4)n3-c3ccccc3C)cs2)cc1,-11%
2,CC(=O)c1c(N2CCN(c3ccc(F)cc3)CC2)nc(=S)n(-c2ccccc2)c1C,-11%
3,C=CCc1ccccc1OCC(=O)N/N=C/c1ccccc1OCC,-9%
4,CCO[C@H]1OC(C(=O)N2CCN(Cc3ccccc3)CC2)=C[C@@H](c2cn(C(C)=O)c3ccccc23)[C@@H]1CCCO,-3%
5,CCOC(=O)c1sc2nc(C)nc(Nc3ccc(OC)c(OC)c3)c2c1C,2%
6,Cc1ccc(C)c(NC(=O)CSc2nc3c(oc4ccccc43)c(=O)n2-c2ccccc2)c1,-6%
7,Cc1ccccc1-n1nc(SCC(=O)O)sc1=S,43% (active)
8,O=C(Nc1ccc(F)cc1)C1CCN(C(=O)c2ccc([N+](=O)[O-])cc2)CC1,6%
9,NC(=O)Cn1nc([N+](=O)[O-])nc1Oc1ccc(Br)cc1,-1%
10,CCCC1NC(=S)NC(C)=C1C(C)=O (stereo unspecified),-2%
11,CC(C)(C)C(=O)CSc1nc2ccccc2o1,-4%
12,CC(=O)NS(=O)(=O)c1ccc(NC(=S)NC(=O)C(C)(C)C)cc1,-4%
13,Cc1ccc(S(=O)(=O)NNC(=O)Nc2cccc3ccccc23)cc1,0%
14,CCC(CC)C(=O)N1CCN(c2cccc(C)c2C)CC1,0%
15,COc1ccc(/C=C2\SC(=S)N(CC(=O)NNC(=O)c3ccncc3)C2=O)cc1,-1%
16,CC(OC(=O)CNS(=O)(=O)/C=C/c1ccccc1)C(=O)Nc1ccc(S(=O)(=O)N2CCCC2)cc1 (stereo unspecified),-8%
17,Cc1ccc(C(=O)Nc2ccc(C)c(S(=O)(=O)N(C)C)c2)s1,0%
18,Clc1ccc(CSc2nnc(/C=C/c3ccccc3)o2)c(Cl)c1,-9%
19,CC(C)(C)c1nnc(N/N=C/c2ccc(O)cc2)n(N)c1=O,-7%
20,O=C(CN1C(=O)NC2(CCCCCC2)C1=O)NCc1cccs1,-1%
21,CCCCN1C(=O)c2ccc(C(=O)Nc3ccc(S(=O)(=O)N(C)C)cc3)cc2C1=O,0%
22,CCCCc1ccc(NC(=S)N2CCCC(CO)C2)cc1 (stereo unspecified),-7%

row,Compound,inhibition
1,CC(C)C(=O)NCc1cc(-c2ccc(Cl)cc2)no1,5%
2,COCCN(Cc1nc(-c2ccc(C(F)(F)F)cc2)no1)C(C)C,-5%
3,COc1ccc(-n2cc(CNC3CCOCC3)c(-c3cccc(F)c3)n2)cc1,-5%
4,COc1ccc(C2OCC3(CO2)SC(=O)NC3=O)cc1OC (stereo unspecified),-1%
5,O=C(c1ccc(Cl)c([N+](=O)[O-])c1)N1CCN(c2ccccc2)CC1,-4%
6,Cc1cccc(-n2c(SCC(=O)Nc3cccc(S(=O)(=O)NC4=NCCCCC4)c3)nc3ccccc3c2=O)c1C,-4%
7,COc1ccc(C(=O)NCC(=O)N/N=C/c2ccc([N+](=O)[O-])s2)cc1OC,-2%
8,CCOc1cc2[nH]c(=O)n(Cc3ccc(C(=O)NCCCN4CCCC4=O)cc3)c(=O)c2cc1OCC,-6%
9,O=C(NCC1CCCO1)C1CCN(C2CCN(C(=O)C3CCCCC3)CC2)CC1 (stereo unspecified),0%
10,O=C(NCCCn1ccnc1)C(=O)c1cn(CC(=O)N2CCCCCC2)c2ccccc12,0%
11,CC(C)NC(=O)/C(C#N)=C\c1ccc(N(C)C)c(Br)c1,-2%
12,COC(=O)C1CCN(C(=O)c2cc(=O)[nH]c3ccccc23)CC1,-1%
13,N#CCSc1nn(-c2ccc(F)cc2)c(=S)s1,-7%
14,Cc1ccn(-c2cccc(-n3ccc(C)n3)n2)n1,0%
15,CCOc1ccc(NC(=O)CSc2nc3ccccc3c(=O)n2Cc2cccs2)cc1,-7%
16,CCOC(=O)c1oc2c(CN3CCN(CCO)CC3)c(O)c(CC)cc2c(=O)c1-c1nc2ccccc2s1,0%
17,CC(=O)Nc1cccc([N+](=O)[O-])c1,-4%
18,CCOc1ccc(NC(=O)CN(C)CC(=O)NC(C)c2ccccc2)cc1OCC (stereo unspecified),-4%
19,O=c1c(-c2ccccc2)cnc2n1CCS2,-2%
20,Cc1ccccc1C(=O)OC1OC(=O)C(Cl)=C1Nc1ccccc1 (stereo unspecified),-2%
21,CCCCN(CC(=O)NC(C)(C)C)C(=O)C(=O)Nc1ccc2c(c1)OCCO2,1%
22,COc1ccc(N2CCN(C(=O)CNS(=O)(=O)c3ccc(C)c(C)c3)CC2)cc1,-2%

row,Compound,inhibition
1,Cc1cc(C)n(CC(=O)Nc2ccc([N+](=O)[O-])cc2)n1,0%
2,O=C(Nc1ccc2c(c1)CCC2)c1ccc(Br)s1,0%
3,O=C(COC(=O)[C@H](Cc1ccccc1)NC(=O)c1cccs1)Nc1cc(F)ccc1F,-14%
4,CCOC(=O)C(C)Oc1cccc2c(=O)n(CC(=O)NCCc3ccc(OC)c(OC)c3)ccc12 (stereo unspecified),-3%
5,Cc1nc2ccccc2n1CC(=O)N/N=C/c1cccs1,-6%
6,CCNC(=O)COC(=O)CCNC(=O)c1cccc(C)c1,-4%
7,Cc1cc(C(=O)N/N=C/c2ccc(O)c([N+](=O)[O-])c2)c(C)n1-c1ccc(F)cc1,10%
8,CCN(CC)P(=O)(Nc1ccc(SC(F)F)cc1)c1ccc(N(C)C)cc1NC(=O)c1ccco1 (stereo unspecified),1%
9,O=C(CP(=O)(c1ccccc1)c1ccccc1)N1CCOCC1,-6%
10,OCC1(CCOc2ccccc2)CCN(Cc2cn[nH]c2-c2ccccc2)CC1,-2%
11,CCN(CCn1cccn1)Cc1cn[nH]c1-c1ccc(OC)cc1F,-4%
12,Cc1ccccc1NCC(=O)N/N=C\c1ccc([N+](=O)[O-])s1,-3%
13,CCOc1ccc2nc(NC(=O)c3cc([N+](=O)[O-])ccc3N3CCOCC3)sc2c1,-3%
14,O=C(CSc1nn(-c2ccc(F)cc2)c(=S)s1)NC1CCS(=O)(=O)C1 (stereo unspecified),-1%
15,Cc1c(CN2CCCCC2)c(O)n(CCO)c(=O)c1C#N,-3%
16,Cc1ccc2nc(-c3ccncc3)cc(C(=O)Nc3ccc(OC(F)F)cc3)c2c1,1%
17,Cc1ccccc1NC(=O)CSC1=NCCN1,-6%
18,Cc1ccc(NC(=O)O/N=C/c2cccc([N+](=O)[O-])c2)cc1,0%
19,Cc1ccc(C(=O)N/C(=C/c2cccnc2)C(=O)O)cc1,-7%
20,CC1=NN(C(=O)CCCc2ccccc2)C(O)(C(F)(F)F)C1 (stereo unspecified),-2%
21,OC(COCc1ccco1)CN1CCN(c2ccccc2)CC1 (stereo unspecified),-4%
22,Cc1ccc(COc2ccc(C(=O)NN)cc2)cc1,-3%

row,Compound,inhibition
1,O=C(O)CC1S/C(=N\N=C/c2ccccc2O)N(c2ccc(O)cc2)C1=O (stereo unspecified),-5%
2,CCOC(=O)N/N=C/c1cccnc1,-4%
3,CC(C)(C)c1ccc(/C=C2\SC(=O)N=C2N)cc1,-3%
4,O=C(Nc1ccc(Br)cn1)c1ccc([N+](=O)[O-])cc1Cl,-6%
5,COc1ccc(N(C(=O)c2ccc(C)cc2)S(=O)(=O)c2cccs2)cc1,-6%
6,CN(C)c1ccc(/C=N/N(Cc2ccccc2)c2ccccc2)cc1,-3%
7,CCn1cc(C(=O)NCCCN2CCCCCC2)c(=O)c2cc(S(=O)(=O)N3CCc4ccccc4C3)ccc21,-12%
8,Cc1cc(Cl)ccc1OCc1nc(-c2ccncc2)no1,-5%
9,O=C1N(c2ccc(Cl)cc2)C(c2ccc(Cl)cc2)N2CCCN12 (stereo unspecified),-11%
10,CCOCC(=O)Nc1ncc(S(=O)(=O)c2ccc([N+](=O)[O-])cc2)s1,3%
11,COc1ccc(C(CC(=O)Nc2ccc(C)cc2)NC(=O)C(F)(F)F)cc1 (stereo unspecified),-9%
12,CCOc1cc(N2CCOCC2)c(OCC)cc1NC(=O)c1cc(C)nc2ccccc12,-6%
13,O=C(COc1ccccc1[N+](=O)[O-])NC1CC1,-4%
14,CC(=O)NC(CC(=O)O)c1ccc(F)cc1 (stereo unspecified),-4%
15,CCOC(=O)c1c(-c2cccc(N)c2)cn2ccccc12,17%
16,COc1ccc(Br)cc1C(=O)Nc1cccc(C)c1C,-7%
17,CC(=O)C1C(c2ccc(Cl)cc2)c2c(n[nH]c2C)CC1(C)O (stereo unspecified),-4%
18,C/C(=N/NC(=O)CSc1ccccn1)c1ccc([N+](=O)[O-])cc1,-2%
19,NC(=O)c1ccccc1N=Cc1ccc2ccccc2c1,-4%
20,Nc1nnnn1CC(=O)N/N=C/c1ccc(-c2cccc(Cl)c2)o1,-4%
21,CN1CCN(C(=O)CCc2ncc(C(F)(F)F)cc2Cl)CC1,-8%
22,Cc1cccc(NC(=S)N(CCN(C)C)C(C)c2ccco2)c1 (stereo unspecified),0%

row,Compound,inhibition
1,Cc1ccc(/C=N/NC(=O)CNC(=O)COc2ccccc2)o1,-7%
2,Cc1cc(C)c2nc(-c3cccnc3)cc(C(=O)Nc3ccc(S(=O)(=O)Nc4onc(C)c4C)cc3)c2c1,-1%
3,O=C(N/N=C/c1ccco1)c1ccc(NC(=O)C2CC2)cc1,-4%
4,Cc1cccc(C(=O)OC(C)CN2CCN(C)CC2)c1 (stereo unspecified),-4%
5,O=[N+]([O-])c1cccc(/C([O-])=C(/C(=S)Nc2ccccc2F)[n+]2ccccc2)c1,-16%
6,CC(Cc1cccs1)NC(=O)c1cccc(Cl)c1 (stereo unspecified),-4%
7,CCc1c(SCCC(=O)O)nc2ccccc2c1C,-7%
8,Cc1ccc(C(C)NC(=O)Cn2nc(C)c([N+](=O)[O-])c2C)cc1 (stereo unspecified),-3%
9,CCOC(=O)C1(C)NC(c2ccco2)C2C(=O)N(c3ccccc3)C(=O)C21 (stereo unspecified),-1%
10,Cc1cc(N2CCOCC2)nc2ccc(NC(=S)N3CCN(Cc4ccccc4)CC3)cc12,-4%
11,NC(=O)C[n+]1cccc(C(N)=O)c1,-1%
12,CCCn1nc(C(=O)Nc2ccc3nc(C)sc3c2)c2ccccc2c1=O,-7%
13,Cc1c(C(=O)NC(=S)NCc2cccnc2)oc2ccccc12,-9%
14,C/C(=N\NC(=O)c1cccc(N2CCCC2=O)c1)c1ccc(N)cc1,-7%
15,CN(Cc1ccccn1)Cc1nc(-c2ccc(Cl)cc2)no1,-6%
16,Cc1cc(Cl)c(S(=O)(=O)Nc2ccc3c(c2)OCCO3)cc1OCC(N)=O,-2%
17,CN1CCN(c2ccc(S(=O)(=O)N3CCCCC3)cc2NC(=O)Cc2ccccc2F)CC1,-4%
18,OCC1(Cc2ccccc2C(F)(F)F)CCN(Cc2cccc3cnccc23)CC1,0%
